# Measured values as given in the supplement of paper PMC8728848.
# Shown is part of a subset that was picked to be rich in the strongest signals.
# What was measured:
# Test in all cases: glycan array binding signal (z-score within array); higher = stronger binding
# Conditions in all cases: glycan notation: IUPAC condensed, linker removed
# [1] = biological target: Fuc(a1-2)Gal
# Summary of the method: (§1)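 From the Consortium for Functional Glycomics database, 3228 arrays were curated, keeping only those whose protein sequence was available. Binding is given as a within-array Z-score averaged across arrays sharing a protein sequence and across linkers. Negative Z-scores can be read as non-binding.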
# [2] = biological target: Fuc(a1-2)Gal(b1-3)GlcNAc(b1-2)Man(a1-3)[Fuc(a1-2)Gal(b1-3)GlcNAc(b1-2)Man(a1-6)]Man(b1-4)GlcNAc(b1-4)GlcNAc
# Summary of the method: as §1
# [3] = biological target: Fuc(a1-2)Gal(b1-3)GlcNAc(b1-3)[Neu5Ac(a2-6)Gal(b1-4)GlcNAc(b1-6)]Gal(b1-4)Glc
# Summary of the method: as §1
# [4] = biological target: Fuc(a1-2)Gal(b1-4)GlcNAc(b1-2)Man(a1-3)[Fuc(a1-2)Gal(b1-4)GlcNAc(b1-2)Man(a1-6)]Man(b1-4)GlcNAc(b1-4)[Fuc(a1-6)]GlcNAc
# Summary of the method: as §1
# [5] = biological target: Fuc(a1-2)Gal(b1-4)[Fuc(a1-3)]GlcNAc(b1-2)[Fuc(a1-2)Gal(b1-4)[Fuc(a1-3)]GlcNAc(b1-4)]Man(a1-3)[Fuc(a1-2)Gal(b1-4)[Fuc(a1-3)]GlcNAc(b1-2)Man(a1-6)]Man(b1-4)GlcNAc(b1-4)GlcNAc
# Summary of the method: as §1
# [6] = biological target: Fuc(a1-2)Gal6S(b1-3)GlcNAc
# Summary of the method: as §1
# [7] = biological target: Fuc(a1-2)[Gal(a1-3)]Gal(b1-3)GlcNAc(b1-2)Man(a1-3)[Fuc(a1-2)[Gal(a1-3)]Gal(b1-3)GlcNAc(b1-2)Man(a1-6)]Man(b1-4)GlcNAc(b1-4)GlcNAc
# Summary of the method: as §1
# [8] = biological target: Gal(a1-3)Gal(b1-3)GlcNAc(b1-2)Man(a1-3)[Gal(a1-3)Gal(b1-3)GlcNAc(b1-2)Man(a1-6)]Man(b1-4)GlcNAc(b1-4)GlcNAc
# Summary of the method: as §1
# [9] = biological target: Gal(a1-3)Gal(b1-3)[Fuc(a1-4)]GlcNAc(b1-2)Man(a1-3)[Gal(a1-3)Gal(b1-3)[Fuc(a1-4)]GlcNAc(b1-2)Man(a1-6)]Man(b1-4)GlcNAc(b1-4)GlcNAc
# Summary of the method: as §1
# [10] = biological target: Gal(a1-3)Gal(b1-4)Glc
# Summary of the method: as §1
# [11] = biological target: Gal(a1-6)Glc
# Summary of the method: as §1
# [12] = biological target: Gal(b1-3)GlcNAc
# Summary of the method: as §1
# [13] = biological target: Gal(b1-3)GlcNAc(b1-3)Gal(b1-4)[Fuc(a1-3)]GlcNAc
# Summary of the method: as §1
# [14] = biological target: Gal(b1-3)GlcNAc(b1-3)GalNAc
# Summary of the method: as §1
# [15] = biological target: Gal(b1-3)[Fuc(a1-4)]GlcNAc(b1-2)Man
# Summary of the method: as §1
# [16] = biological target: Gal(b1-3)[Fuc(a1-4)]GlcNAc(b1-3)Gal(b1-3)[Fuc(a1-4)]GlcNAc
# Summary of the method: as §1
# [17] = biological target: Gal(b1-4)GlcNAc(a1-6)Gal(b1-4)GlcNAc
# Summary of the method: as §1
# [18] = biological target: Gal(b1-4)GlcNAc(b1-2)Man(a1-3)[GlcNAc(b1-2)Man(a1-6)]Man(b1-4)GlcNAc(b1-4)GlcNAc
# Summary of the method: as §1
# [19] = biological target: Gal(b1-4)GlcNAc(b1-2)[Gal(b1-4)GlcNAc(b1-4)]Man(a1-3)[GlcNAc(b1-4)][Gal(b1-4)GlcNAc(b1-2)Man(a1-6)]Man(b1-4)GlcNAc(b1-4)GlcNAc
# Summary of the method: as §1
# [20] = biological target: Gal(b1-4)GlcNAc(b1-3)Gal(b1-4)GlcNAc(b1-2)[Gal(b1-4)GlcNAc(b1-3)Gal(b1-4)GlcNAc(b1-6)]Man(a1-6)[Gal(b1-4)GlcNAc(b1-3)Gal(b1-4)GlcNAc(b1-2)Man(a1-3)]Man(b1-4)GlcNAc(b1-4)GlcNAc
# Summary of the method: as §1
# [21] = biological target: Gal(b1-4)GlcNAc(b1-3)Gal(b1-4)GlcNAc(b1-3)Gal(b1-4)GlcNAc(b1-3)Gal(b1-4)GlcNAc(b1-3)Gal(b1-4)GlcNAc(b1-3)Gal(b1-4)GlcNAc(b1-2)Man(a1-3)[Gal(b1-4)GlcNAc(b1-3)Gal(b1-4)GlcNAc(b1-3)Gal(b1-4)GlcNAc(b1-3)Gal(b1-4)GlcNAc(b1-3)Gal(b1-4)GlcNAc(b1-3)Gal(b1-4)GlcNAc(b1-2)Man(a1-6)]Man(b1-4)GlcNAc(b1-4)GlcNAc
# Summary of the method: as §1
# [22] = biological target: Gal6S(b1-4)GlcNAc
# Summary of the method: as §1
# [23] = biological target: GalNAc(b1-3)Gal(a1-6)Gal(b1-4)Glc
# Summary of the method: as §1
# [24] = biological target: GalNAc(b1-4)GlcNAc(b1-2)Man
# Summary of the method: as §1
# [25] = biological target: GlcNAc(a1-3)Gal(b1-4)GlcNAc
# Summary of the method: as §1
# [26] = biological target: GlcNAc(a1-6)Gal(b1-4)GlcNAc
# Summary of the method: as §1
# [27] = biological target: GlcNAc(b1-3)Gal(b1-4)GlcNAc(b1-2)Man(a1-3)[GlcNAc(b1-3)Gal(b1-4)GlcNAc(b1-2)Man(a1-6)]Man(b1-4)GlcNAc(b1-4)[Fuc(a1-6)]GlcNAc
# Summary of the method: as §1
# [28] = biological target: GlcNAc(b1-3)Gal(b1-4)GlcNAc(b1-2)[GlcNAc(b1-3)Gal(b1-4)GlcNAc(b1-6)]Man(a1-6)[GlcNAc(b1-3)Gal(b1-4)GlcNAc(b1-2)Man(a1-3)]Man(b1-4)GlcNAc(b1-4)GlcNAc
# Summary of the method: as §1
# [29] = biological target: GlcNAc(b1-3)Gal(b1-4)GlcNAc(b1-3)Gal(b1-4)GlcNAc(b1-3)GalNAc
# Summary of the method: as §1
# [30] = biological target: GlcNAc(b1-3)Man
# Summary of the method: as §1
# [31] = biological target: Kdn(a2-3)Gal(b1-4)GlcNAc
# Summary of the method: as §1
# [32] = biological target: Kdn(a2-6)Gal(b1-4)GlcNAc
# Summary of the method: as §1
# [33] = biological target: Neu5Ac(a2-3)Gal(b1-3)GalNAc
# Summary of the method: as §1
# [34] = biological target: Neu5Ac(a2-3)Gal(b1-3)GlcNAc(b1-2)Man(a1-3)[Neu5Ac(a2-3)Gal(b1-3)GlcNAc(b1-2)Man(a1-6)]Man(b1-4)GlcNAc(b1-4)GlcNAc
# Summary of the method: as §1
# [35] = biological target: Neu5Ac(a2-3)Gal(b1-4)GlcNAc(b1-3)Gal(b1-4)GlcNAc(b1-3)Gal(b1-4)GlcNAc(b1-2)Man(a1-3)[Neu5Ac(a2-3)Gal(b1-4)GlcNAc(b1-3)Gal(b1-4)GlcNAc(b1-3)Gal(b1-4)GlcNAc(b1-2)Man(a1-6)]GalNAc
# Summary of the method: as §1
# [36] = biological target: Neu5Ac(a2-3)Gal(b1-4)GlcNAc(b1-3)[Neu5Ac(a2-3)Gal(b1-4)GlcNAc(b1-6)]GalNAc
# Summary of the method: as §1
# [37] = biological target: Neu5Ac(a2-6)Gal(b1-4)GlcNAc(b1-3)Gal(b1-4)GlcNAc(b1-6)[Gal(b1-3)]GalNAc
# Summary of the method: as §1
# [38] = biological target: Neu5Ac(a2-6)Gal(b1-4)GlcNAc(b1-3)[Neu5Ac(a2-6)Gal(b1-4)GlcNAc(b1-6)]GalNAc
# Summary of the method: as §1
# [39] = biological target: Neu5Ac9Ac(a2-3)Gal(b1-4)GlcNAc
# Summary of the method: as §1
# [40] = biological target: Neu5Gc(a2-3)Gal(b1-3)GlcNAc
# Summary of the method: as §1
binder,measurement,setting,value
HPL (Tachypleus tridentatus) (protein) MEDDCTCVTDRSLEGKLMKHPSTPAVYQILDGCRRLVPNPPTYNNIYKNWECIQSNILEKLLCKCDSLSNGAELIKGSGDTVYLLSNGVKRPIADPETFNGFCFDWNKIKTYSDIVINSLSTGPIIIIKHHHHHH,glycan array binding signal (z-score),[1],-0.153
same,glycan array binding signal (z-score),[2],4.15
same,glycan array binding signal (z-score),[3],-0.343
same,glycan array binding signal (z-score),[4],3.19
same,glycan array binding signal (z-score),[5],2.19
same,glycan array binding signal (z-score),[6],0.027
same,glycan array binding signal (z-score),[7],-0.163
same,glycan array binding signal (z-score),[8],3.2
same,glycan array binding signal (z-score),[9],2.31
same,glycan array binding signal (z-score),[10],0.05
same,glycan array binding signal (z-score),[11],1.55
same,glycan array binding signal (z-score),[12],-0.177
same,glycan array binding signal (z-score),[13],-0.309
same,glycan array binding signal (z-score),[14],-0.36
same,glycan array binding signal (z-score),[15],1.71
same,glycan array binding signal (z-score),[16],-0.131
same,glycan array binding signal (z-score),[17],-0.342
same,glycan array binding signal (z-score),[18],-0.178
same,glycan array binding signal (z-score),[19],5.11
same,glycan array binding signal (z-score),[20],2.19
same,glycan array binding signal (z-score),[21],-0.206
same,glycan array binding signal (z-score),[22],-0.335
same,glycan array binding signal (z-score),[23],-0.402
same,glycan array binding signal (z-score),[24],-0.379
same,glycan array binding signal (z-score),[25],-0.255
same,glycan array binding signal (z-score),[26],-0.429
same,glycan array binding signal (z-score),[27],0.104
same,glycan array binding signal (z-score),[28],0.395
same,glycan array binding signal (z-score),[29],-0.251
same,glycan array binding signal (z-score),[30],0.24
same,glycan array binding signal (z-score),[31],-0.185
same,glycan array binding signal (z-score),[32],-0.279
same,glycan array binding signal (z-score),[33],-0.291
same,glycan array binding signal (z-score),[34],2.02
same,glycan array binding signal (z-score),[35],1.54
same,glycan array binding signal (z-score),[36],-0.093
same,glycan array binding signal (z-score),[37],-0.132
same,glycan array binding signal (z-score),[38],0.127
same,glycan array binding signal (z-score),[39],-0.231
same,glycan array binding signal (z-score),[40],-0.215
